According to PubChem BioAssay AID2315 (National Center for Advancing Translational Sciences (NCATS), 2010):
Screen size: about 290,000 compounds; about 27,000 (9.3%) were called active. The list comes from a sample in which actives are over-represented; it also holds similar structures and randomly drawn compounds. Values without a mark were called inactive. Rule as the data show it: active = inhibition mostly above about 28% (no sharp cut-off); inactive = mostly below about 43%.

Experiment: A qHTS for Small Molecule Inhibitors of Shiga Toxin; also: 0% is about no effect
Details: Vero cells, Shiga toxin protein synthesis inhibition reporter; at 38.7 µM, stronger effect = higher value

| SMILES | inhibition |
| --- | --- |
| Cc1cccc(C(=O)c2cccc(C)c2)c1 | 43.6% |
| COc1ccccc1Cc1nc(-c2ccc(C)cc2)no1 | 57.4% (active) |
| CC(=O)Nc1cccc(NC(=O)CSc2nccn2Cc2ccc(F)cc2)c1 | -6.32% |
| CCCCN(CC)CCNC(=O)CCNC(=O)Cn1ccc2ccccc2c1=O | -4.87% |
| O=C(CCC(=O)OCc1ccc(Cl)cc1)Nc1ccccc1 | -15.7% |
| Fc1ccc(COc2cccc(-c3n[nH]c(=S)o3)c2)cc1 | 2.21% |
| CC(=O)Oc1cccc(N2C(=O)C3CC=C(Cl)CC3C2=O)c1 (stereo not given) | -2.36% |
| CC(C)OCCCNC(=O)CN1C(=O)/C(=C/c2ccccc2F)Oc2ccccc21 | -4.44% |
| COc1cc(NC(=O)C2CC(c3ccccc3O)=NO2)c(OC)cc1Cl (stereo not given) | -12.3% |
| O=C(CSc1ccsc1[N+](=O)[O-])N1CCCCC1 | 6.79% |
| O=C(CSC(=S)N1CCCCC1)c1c(F)cccc1F | 61.7% (active) |
| Cc1ccc(NC(=O)Cc2nnc(SCC(=O)Nc3nncs3)n2C)cc1 | -6.25% |
| CCCc1ccc(OCC(O)CN2CCN(CCO)CC2)cc1 (stereo not given) | -3.37% |
| Cc1cc(-c2n[nH]c(=S)n2/N=C/C(Br)=C/c2ccccc2)n[nH]1 | 91.5% (active) |
| Cn1nccc1/C=N\NC(=O)c1ccc(Cl)cc1 | 30.8% (active) |
| O=C(NC(=S)NC1CCS(=O)(=O)C1)c1cccc([N+](=O)[O-])c1 (stereo not given) | -10.3% |
| O=C(Nc1cccc(NC(=O)c2ccccc2[N+](=O)[O-])c1)c1ccccc1Cl | 30.9% |
| CCOC(=O)C1=C(C)Nc2nc3ccccc3n2C1c1cccs1 (stereo not given) | -8.56% |

| SMILES | inhibition |
| --- | --- |
| CC1(C)CC(=O)C2=C(C1)Nc1cc(C(=O)c3ccccc3)ccc1NC2c1ccccn1 (stereo not given) | -5.56% |
| Cc1ccc2c(c1)C1CN(C)CCC1N2C(=S)Nc1ccc(Cl)cc1Cl (stereo not given) | 14.7% |
| O=C(Cn1cc(C(=O)C2CC2)c2ccccc21)Nc1ccccc1Cl | -2.68% |
| COc1ccc(NS(=O)(=O)c2ccc(N3CCN(CCO)CC3)c([N+](=O)[O-])c2)cc1 | -10.2% |
| C=CCC1=C/C(=C\c2c(N)n3nc(CC(=O)N4CCOCC4)sc3nc2=O)C=C(OC)C1=O | -1.44% |
| CCCc1nc2ccccc2c(=O)n1/N=C/c1ccc(O)c(O)c1 | -7.79% |
| COc1cccc(N(CC(=O)NC2CCCC2)C(=O)CCCC(=O)Nc2ccccn2)c1 | -5.09% |
| O=C(Nc1ccc(S(=O)(=O)N2CCOCC2)cc1)c1ccc2ncsc2c1 | 64.5% (active) |
| CN(C)C(=S)Nc1ccc(Br)cc1Cl | 23.8% |
| CC(=O)NCCc1ccc(S(=O)(=O)Nc2ccc(C)c(S(=O)(=O)N3CCOCC3)c2)cc1 | -1.5% |
| S=C(NCCc1ccccc1)N1CCCCC1 | 66.4% (active) |
| O=C(c1cn(-c2ccccc2)nc1-c1cccnc1)N1CCCCC1 | -13.3% |
| CC(C)C(C)NC(=O)COc1nc2ccccc2nc1N(C)C1CCCCC1 (stereo not given) | -16.3% |
| COc1cccc(CNS(=O)(=O)c2ccc3c(c2)CC(C)N3C(C)=O)c1 (stereo not given) | -5.4% |
| COc1cc(NC(=O)c2ccccc2)c(OC)cc1NC(=O)Cc1ccccc1 | -6.61% |
| COc1ccc(N(CC(=O)Nc2ccc(F)c(F)c2)S(=O)(=O)c2c(C)[nH]c(=O)[nH]c2=O)cc1 | -5.76% |
| C=CCN1C(=O)C(Cc2cccc(Cl)c2)S/C1=N/N=C/c1ccco1 (stereo not given) | -3.82% |
